# Screening results as filed in PubChem.
# This is a sample that favours compounds with a hit; in the whole collection about 21% have one here.
# Pf growth 96h – P. falciparum growth inhibition at 96 hours; P. falciparum luciferase reporter growth, 96 h; Potency, µM (titrated, usually from 28.7 µM), for inactives: top-dose activity change, negative = inhibition, actives largely listed as inhibitors; hit rate 6.9% among 320,000; note: potency is the fitted concentration of half-maximal effect; % is set by controls: 0 for no effect and ±100 for the full control effect
#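 Cell-based qHTS: luciferase-tagged P. falciparum in erythrocytes (2% hematocrit, 0.05% parasitemia final) incubated with compounds for 96 hours, 37 C, 5% CO2; luciferase detection reagent then added and luminescence measured.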
# Shiga toxin inh – blocks Shiga toxin action in Vero cells. Vero cells, Shiga toxin protein synthesis inhibition reporter. inhibition, % at 38.7 µM. hit rate 9.2% among 290,000; in the data active = inhibition mostly above about 28%, no sharp cut-off; inactive = mostly below about 43%; note: 0% is about no effect
# CHX counter – counter-screen hit for Shiga toxin inhibitors, cycloheximide; max response, %; cell reporter, cycloheximide protein synthesis inhibition counterscreen; AID 2314; hit rate 12% among 300,000; in the data active = max response mostly above about 13%, no sharp cut-off; inactive = mostly below about 14%; note: read at 38.3 µM for the half of the compounds with a filed dose; 0% is about no effect
# Pf growth 48h – inhibits P. falciparum growth in the first generation, 48 h; hit rate 5.9% among 310,000; Potency, µM (doses to about 28.7 µM), for inactives: at the top dose activity change, negative = inhibition, usual class: inhibitors; P. falciparum luciferase growth in erythrocytes, 48 h; note: potency is the fitted concentration of half-maximal effect; % is set by controls: 0 for no effect and ±100 for the full control effect
#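 Luminescence readout; reporter = integrated firefly luciferase in P. falciparum. RBC culture at 2% hematocrit, 0.1% parasitemia final, 37 C/5% CO2; decreased signal taken as growth inhibition.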
# NS1 inh – inhibitors of influenza NS1 protein function; AID 2326; hit rate 0.4% among 270,000; Potency, µM (series often up to 46.1 µM), for inactives: at the highest dose activity, positive = more growth; calls by dose curve; note: potency is the fitted concentration of half-maximal effect; actives are rising curves; nearly all actives have a fitted effect of over 50% in size
#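 Compounds were scored for reversing the slow growth caused by influenza A NS1 in S. cerevisiae, measured by optical density at 600 nm. Assay medium contained 2% galactose at pH 6.0; NS1-free yeast of the same strain were the positive control.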
# An asterisk follows results filed as active; ? = inconclusive; . = not tested or not shown; + = active, no number; [ ] = another dose, or the depositor's remark. Unless noted, calls come from the whole dose curve; as a rule, active = well fitted inhibition curve with a large enough effect; inconclusive = small, poorly fitted or top-dose-only effect, or another doubt; inactive = no such curve, though single readings can be large or run the other way.
SMILES,Pf growth 96h,Shiga toxin inh,CHX counter,Pf growth 48h,NS1 inh
Cc1cc(C(=O)Nc2ccccc2C(=O)O)oc1C,56%,4,11,44%,-23%
CCOC(=O)Cc1nc2ccccc2[nH]1,12µM*,17,-1,6%,9%
Cc1onc(-c2ccccc2Cl)c1C(=O)N[C@H]1C(=O)N2[C@H]1SC(C)(C)[C@H]2C(=O)O,-32%[12.8 µM],.,.,-27%[12.8 µM],.
CC1(C)CC2CC(C)(CN2/C=N/c2sc3c(c2C#N)CC(C)(C)NC3(C)C)C1 (centres undefined),?,3,5,?,3%
O=C(c1ccc(CSc2nc3ccncc3[nH]2)cc1)N1CCCCCC1,-19%,39,18*,-28%,2%
COc1ccccc1CNC(=O)CCCn1nc(C)c2c(C)n(-c3ccccc3)nc2c1=O,12µM*,-3,-4,-25%,-10%
CC(C)(C)c1cc(OC(=O)C2CCCC2)ccc1O,5.2µM*,.,-6,14%,-56%
c1ccc(Cn2nnc3c(N4CCN(Cc5ccc6c(c5)OCO6)CC4)ncnc32)cc1,37%,-5,-3,-14%,-50%
COc1cccc(CN2CCC(C(=O)Nc3ccc(-c4cccc(C)c4)cc3)CC2)c1O,0%,-1,-2,?,1%
CC(C)NC(=O)CSc1ncccc1-c1nc2ccccc2[nH]1,-7%,24,13*,1%,-14%
COc1ccc(OC)c(NC(=S)N2c3ccccc3CC2C)c1 (centres undefined),?,-20,-2,?,-24%
Cc1nc2ccccc2nc(C)c1=NO,51%,114*,51*,30%,-48%
Cc1cccc(C(=O)N(Cc2nc3ccccc3c(=O)[nH]2)C2CCCCC2)c1,?,16,1,-24%,-5%
CCOC(=O)c1[nH]c2cc3c(cc2c1NC(=O)CN1CC(C)CC(C)C1)OCO3 (centres undefined),5.9µM*,45,2,-2%,6%
CCCc1cc(=O)n2[nH]c(NCc3c(F)cccc3Cl)nc2n1,12µM*,29,4,0%,0%
Cc1ccccc1Nc1nc(N)nc(CSc2n[nH]c(N)n2)n1,40%,10,9,47%,2%
CCCCCCCC(=O)N/N=C(\C)c1ccc(N)cc1,11%,-17,10,-19%,.
Cc1ccc(S(=O)(=O)N(CC#N)CC#N)cc1,261%,-11,-2,16%,5%
O=c1c(-c2nc3ccccc3s2)cccn1Cc1ccccc1,197%,102*,51*,300%,-5%
CCOC(=O)C(NC(=O)NCc1ccc(OC)cc1)(OCC)C(F)(F)F (centres undefined),9.3µM*,-6,-2,-7%,-5%
CCOc1ccc(C(=O)NCCc2ccccc2)cc1,26%,32,24*,.,-91%
O=C(CSc1ncc(-c2ccccc2)nn1)NCc1ccco1,6%,-4,-2,0%,8%
Cc1nc(N)sc1N=Nc1ccccc1C(F)(F)F,?,112*,45*,-17%,-1%
CCc1nnc(NC(=O)CSc2nnnn2C)s1,25%,4,-1,-21%,6%
O=C(Nc1ccccc1Oc1ccccc1)C1=COCCO1,-24%,-4,7,-26%,-11%
SMILES,Pf growth 96h,Shiga toxin inh,CHX counter,Pf growth 48h,NS1 inh
N#CCCCSc1nnc(-c2ccccn2)o1,?,91,18,72%,2%
O=C1NC(N2CCOCC2)=N/C1=C/c1ccc2c(c1)OCO2,-29%,16,17*,1%,.
Brc1ccccc1-c1nnc(CSc2nnc3sc4ccccc4n23)o1,-33%,-6,-1,-15%,2%
CCc1cc(/C(Cc2csc(C)n2)=N/O)c(O)cc1O,.,-24,-2,5%,4%
CCOC(=O)C1CCN(S(=O)(=O)c2ccc(CN3C(=O)c4cccnc4C3=O)cc2)CC1,?,-5,-7,22%,-2%
COCCn1nnnc1C(c1ccc(OC)cc1OC)N1CCN(c2ccccc2)CC1 (centres undefined),?,-15,-1,0%,-9%
NNC(=O)c1ccc(-c2ccccc2F)cc1,?,13,7,-15%,2%
O=C(Nc1ccccc1)c1ccc2c(c1)CCN2S(=O)(=O)c1ccccc1,92%,-4,12,3.7µM*,8%
Cn1ccnc1-c1nc2ccccc2[nH]c1=O,0%,-3,-2,-1%,-9%
COc1cccc(NC(=O)CSc2nc3c(oc4ccccc43)c(=O)[nH]2)c1,31%,17,-2,-14%,?
CCOC(=O)c1sc(N)nc1-c1ccccc1,7%,-3,-3,9%,-88%
O=C(O)CCN=CC1=C(O)CC(c2ccccc2)CC1=O (centres undefined),2%,-23,-2,2%,12%
CCCCN(C)C(=O)c1oc2ccc(S(=O)(=O)N3CCCCCC3)cc2c1C,?,-18,-5,?,-37%
COc1ccc(CCn2nc(C)c([N+](=O)[O-])c2C)cc1,?,83*,30*,?,5%
O=c1c2ccccc2nc(SCc2nc3ccccc3s2)n1CCCO,-9%,137*,46*,40%,9%
Fc1ccccc1NC(=S)N1CCCCC1,60%,4,-1,22%,22%
Cc1cc(OCC(=O)NC2CC2)c2c(C)cc(=O)oc2c1,4%,-6,-5,-12%,2%
Cc1cccc(C(=O)Nc2ccc(N3CCN(c4ccc(C(F)(F)F)cn4)CC3)nc2)c1,-9%,-3,-2,?,0%
C=CCNc1ncnc2c1cnn2-c1cccc(C)c1,0%,+,34*,175%,-128%
Cc1ccc(-c2nc3ccccc3c(=O)n2-c2c(C)n(C)n(-c3ccccc3)c2=O)cc1,0%,13,-1,12%,1%
CCOc1ccc(C(=O)NC2=NCCS2)cc1,139%,83*,27*,79%,0%
CSc1ccc(CCNC(=O)CSc2ccsc2[N+](=O)[O-])cc1,?,-9,-3,3%,27%
CCCN1C(=O)/C(=N\OCC(=O)NC23CC4CC(CC(C4)C2)C3)c2ccccc21,?,3,-3,15µM*,-9%
Cc1cc(C(=O)N/N=C/c2ccc(Br)o2)n[nH]1,14%,31,11,21%,-2%
COc1nc(NCC(C)C)nc(Oc2ccc(=O)n(-c3ccccc3)n2)n1,17%,42,-2,.,-4%
O=c1c(F)cn(C2CCCO2)c(=O)n1Cc1c(Cl)cccc1Cl (centres undefined),13µM*,15,-2,.,0%
O=C1C=CC(=O)N1c1ccc(OC(F)F)cc1,9.3µM*,-14,-3,5%,-30%
